Assay results: PMC9911399, “Two distinct binding modes provide the RNA-binding protein RbFox with extraordinary sequence specificity”
Where a chain is given by its changes, count along the chain named. Over roughly 16,000 sequences, “ka relative to ugcaugu” has its median near 0.0091; the highest 2% begin near 0.032. Many of the other results were omitted from the sample, so the highest values are more common in it than they were.

B1: CUAAUAC (DNA:RNA)
RNA: GGGAGACCGGAAUUCAGAUUGUCCCUAAUACUUAAAUCCCGUCGUAGCCACCA
DNA 1: CAATCTGAATTCCGGTCTCCC
DNA 2: TGGTGGCTACGACGGGATT
B2: UUAAUCA (DNA:RNA)
RNA: B1 RNA with C25U, A30C, C31A
DNA 1: CAATCTGAATTCCGGTCTCCC
DNA 2: TGGTGGCTACGACGGGATT
B3: UUUGCUU (DNA:RNA)
RNA: B1 RNA with C25U, A27U, A28G, U29C, A30U, C31U
DNA 1: CAATCTGAATTCCGGTCTCCC
DNA 2: TGGTGGCTACGACGGGATT
B4: CCAAUGG (DNA:RNA)
RNA: B1 RNA with U26C, A30G, C31G
DNA 1: CAATCTGAATTCCGGTCTCCC
DNA 2: TGGTGGCTACGACGGGATT
B5: UACCAUC (DNA:RNA)
RNA: B1 RNA with C25U, U26A, A27C, A28C, U29A, A30U
DNA 1: CAATCTGAATTCCGGTCTCCC
DNA 2: TGGTGGCTACGACGGGATT
B6: CAGGAGG (DNA:RNA)
RNA: B1 RNA with U26A, A27G, A28G, U29A, A30G, C31G
DNA 1: CAATCTGAATTCCGGTCTCCC
DNA 2: TGGTGGCTACGACGGGATT
B7: GCAUGGC (DNA:RNA)
RNA: B1 RNA with C25G, U26C, A28U, U29G, A30G
DNA 1: CAATCTGAATTCCGGTCTCCC
DNA 2: TGGTGGCTACGACGGGATT
B8: GUCAUGG (DNA:RNA)
RNA: B1 RNA with C25G, A27C, A30G, C31G
DNA 1: CAATCTGAATTCCGGTCTCCC
DNA 2: TGGTGGCTACGACGGGATT
B9: GGAUGGG (DNA:RNA)
RNA: B1 RNA with C25G, U26G, A28U, U29G, A30G, C31G
DNA 1: CAATCTGAATTCCGGTCTCCC
DNA 2: TGGTGGCTACGACGGGATT
B10: GGAAUGG (DNA:RNA)
RNA: B1 RNA with C25G, U26G, A30G, C31G
DNA 1: CAATCTGAATTCCGGTCTCCC
DNA 2: TGGTGGCTACGACGGGATT
B11: GUAUGGU (DNA:RNA)
RNA: B1 RNA with C25G, A28U, U29G, A30G, C31U
DNA 1: CAATCTGAATTCCGGTCTCCC
DNA 2: TGGTGGCTACGACGGGATT
B12: GCAUGGG (DNA:RNA)
RNA: B1 RNA with C25G, U26C, A28U, U29G, A30G, C31G
DNA 1: CAATCTGAATTCCGGTCTCCC
DNA 2: TGGTGGCTACGACGGGATT
B13: GCAUGGU (DNA:RNA)
RNA: B1 RNA with C25G, U26C, A28U, U29G, A30G, C31U
DNA 1: CAATCTGAATTCCGGTCTCCC
DNA 2: TGGTGGCTACGACGGGATT
B14: GGAUGGC (DNA:RNA)
RNA: B1 RNA with C25G, U26G, A28U, U29G, A30G
DNA 1: CAATCTGAATTCCGGTCTCCC
DNA 2: TGGTGGCTACGACGGGATT
B15: GCAUCGU (DNA:RNA)
RNA: B1 RNA with C25G, U26C, A28U, U29C, A30G, C31U
DNA 1: CAATCTGAATTCCGGTCTCCC
DNA 2: TGGTGGCTACGACGGGATT
B16: GGCAUGG (DNA:RNA)
RNA: B1 RNA with C25G, U26G, A27C, A30G, C31G
DNA 1: CAATCTGAATTCCGGTCTCCC
DNA 2: TGGTGGCTACGACGGGATT
B17: GCAUAGC (DNA:RNA)
RNA: B1 RNA with C25G, U26C, A28U, U29A, A30G
DNA 1: CAATCTGAATTCCGGTCTCCC
DNA 2: TGGTGGCTACGACGGGATT
B18: GUAUGGG (DNA:RNA)
RNA: B1 RNA with C25G, A28U, U29G, A30G, C31G
DNA 1: CAATCTGAATTCCGGTCTCCC
DNA 2: TGGTGGCTACGACGGGATT
B19: GUGUAAG (DNA:RNA)
RNA: B1 RNA with C25G, A27G, A28U, U29A, C31G
DNA 1: CAATCTGAATTCCGGTCTCCC
DNA 2: TGGTGGCTACGACGGGATT
B20: UAGUACG (DNA:RNA)
RNA: GGGAGACCGGAAUUCAGAUUGUCCUAGUACGUUAAAUCCCGUCGUAGCCACCA
DNA 1: CAATCTGAATTCCGGTCTCCC
DNA 2: TGGTGGCTACGACGGGATT
B21: CAGUGCA (DNA:RNA)
RNA: B20 RNA with U25C, A29G, G31A
DNA 1: CAATCTGAATTCCGGTCTCCC
DNA 2: TGGTGGCTACGACGGGATT
B22: GCCCCCA (DNA:RNA)
RNA: B20 RNA with U25G, A26C, G27C, U28C, A29C, G31A
DNA 1: CAATCTGAATTCCGGTCTCCC
DNA 2: TGGTGGCTACGACGGGATT
B23: UAGUAAA (DNA:RNA)
RNA: B20 RNA with C30A, G31A
DNA 1: CAATCTGAATTCCGGTCTCCC
DNA 2: TGGTGGCTACGACGGGATT
B24: GAUAUAC (DNA:RNA)
RNA: B1 RNA with C25G, U26A, A27U
DNA 1: CAATCTGAATTCCGGTCTCCC
DNA 2: TGGTGGCTACGACGGGATT
B25: AGUAAAU (DNA:RNA)
RNA: B1 RNA with C25A, U26G, A27U, U29A, C31U
DNA 1: CAATCTGAATTCCGGTCTCCC
DNA 2: TGGTGGCTACGACGGGATT
B26: GCAUUGG (DNA:RNA)
RNA: B1 RNA with C25G, U26C, A28U, A30G, C31G
DNA 1: CAATCTGAATTCCGGTCTCCC
DNA 2: TGGTGGCTACGACGGGATT
B27: GCCAUGG (DNA:RNA)
RNA: B1 RNA with C25G, U26C, A27C, A30G, C31G
DNA 1: CAATCTGAATTCCGGTCTCCC
DNA 2: TGGTGGCTACGACGGGATT
B28: CGCAUGG (DNA:RNA)
RNA: B1 RNA with U26G, A27C, A30G, C31G
DNA 1: CAATCTGAATTCCGGTCTCCC
DNA 2: TGGTGGCTACGACGGGATT
B29: CUUGGUG (DNA:RNA)
RNA: B1 RNA with A27U, A28G, U29G, A30U, C31G
DNA 1: CAATCTGAATTCCGGTCTCCC
DNA 2: TGGTGGCTACGACGGGATT
B30: AGGGUAG (DNA:RNA)
RNA: B1 RNA with C25A, U26G, A27G, A28G, C31G
DNA 1: CAATCTGAATTCCGGTCTCCC
DNA 2: TGGTGGCTACGACGGGATT
B31: GGGGCUG (DNA:RNA)
RNA: B20 RNA with U25G, A26G, U28G, A29C, C30U
DNA 1: CAATCTGAATTCCGGTCTCCC
DNA 2: TGGTGGCTACGACGGGATT
B32: GGGCUCU (DNA:RNA)
RNA: B20 RNA with U25G, A26G, U28C, A29U, G31U
DNA 1: CAATCTGAATTCCGGTCTCCC
DNA 2: TGGTGGCTACGACGGGATT
B33: CGGGCUC (DNA:RNA)
RNA: B1 RNA with U26G, A27G, A28G, U29C, A30U
DNA 1: CAATCTGAATTCCGGTCTCCC
DNA 2: TGGTGGCTACGACGGGATT
B34: CGGGGGC (DNA:RNA)
RNA: B1 RNA with U26G, A27G, A28G, U29G, A30G
DNA 1: CAATCTGAATTCCGGTCTCCC
DNA 2: TGGTGGCTACGACGGGATT
B35: GGGGCUC (DNA:RNA)
RNA: B1 RNA with C25G, U26G, A27G, A28G, U29C, A30U
DNA 1: CAATCTGAATTCCGGTCTCCC
DNA 2: TGGTGGCTACGACGGGATT
B36: CCCGGGC (DNA:RNA)
RNA: B1 RNA with U26C, A27C, A28G, U29G, A30G
DNA 1: CAATCTGAATTCCGGTCTCCC
DNA 2: TGGTGGCTACGACGGGATT
B37: GGGCUGU (DNA:RNA)
RNA: B1 RNA with C25G, U26G, A27G, A28C, A30G, C31U
DNA 1: CAATCTGAATTCCGGTCTCCC
DNA 2: TGGTGGCTACGACGGGATT
B38: ACCGGGC (DNA:RNA)
RNA: B1 RNA with C25A, U26C, A27C, A28G, U29G, A30G
DNA 1: CAATCTGAATTCCGGTCTCCC
DNA 2: TGGTGGCTACGACGGGATT
B39: CGGGCUG (DNA:RNA)
RNA: B20 RNA with U25C, A26G, U28G, A29C, C30U
DNA 1: CAATCTGAATTCCGGTCTCCC
DNA 2: TGGTGGCTACGACGGGATT

Target: T1, RBFOX1 RRM (Homo sapiens, UniProt Q9NWB1 109-208)
T1 sequence: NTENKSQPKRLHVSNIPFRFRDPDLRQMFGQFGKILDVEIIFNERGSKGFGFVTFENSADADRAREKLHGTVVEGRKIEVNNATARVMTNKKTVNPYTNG
Experiment: EMSA; HiTS-Eq, 1 nM pool, 10 min; buffer printed only for the single-RNA assays: 10 mM Tris pH 7.5, 150 mM NaCl, 3.4 mM EDTA, 0.001% NP-40, 30 C
Conditions: tags: His6 N-terminal (pET28a); label: 5' 32P
Outline: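 Purified RbFox RRM (wild type or mutant) was equilibrated for 10 min in 50 µL with 1 nM of a 5′-radiolabelled pool of RNA with 7 randomized nucleotides, its flanks annealed to DNA oligonucleotides, across increasing protein concentrations. Free RNA was separated by 8% native PAGE, excised, reverse-transcribed, PCR-barcoded and sequenced on an Illumina HiSeq 2500. Relative association constants came from read-count changes of each variant against the control reaction, normalised to the cognate motif.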

Row | Binder | binding signal
1 | B1 | 0.00176 KA relative to UGCAUGU
2 | B2 | 0.00562 KA relative to UGCAUGU
3 | B3 | 0.0228 KA relative to UGCAUGU
4 | B4 | 0.00975 KA relative to UGCAUGU
5 | B5 | 0.000341 KA relative to UGCAUGU
6 | B6 | 0.00882 KA relative to UGCAUGU
7 | B7 | 0.43 KA relative to UGCAUGU
8 | B8 | 0.0107 KA relative to UGCAUGU
9 | B9 | 0.0169 KA relative to UGCAUGU
10 | B10 | 0.0293 KA relative to UGCAUGU
11 | B11 | 0.0104 KA relative to UGCAUGU
12 | B12 | 0.0735 KA relative to UGCAUGU
13 | B13 | 0.558 KA relative to UGCAUGU
14 | B14 | 0.0116 KA relative to UGCAUGU
15 | B15 | 0.0157 KA relative to UGCAUGU
16 | B16 | 0.104 KA relative to UGCAUGU
17 | B17 | 0.0095 KA relative to UGCAUGU
18 | B18 | 0.00944 KA relative to UGCAUGU
19 | B19 | 0.0113 KA relative to UGCAUGU
20 | B20 | 0.0135 KA relative to UGCAUGU

Row | Binder | binding signal
21 | B21 | 0.0149 KA relative to UGCAUGU
22 | B22 | 0.00457 KA relative to UGCAUGU
23 | B23 | 0.00712 KA relative to UGCAUGU
24 | B24 | 0.00528 KA relative to UGCAUGU
25 | B25 | 0.00281 KA relative to UGCAUGU
26 | B26 | 0.0185 KA relative to UGCAUGU
27 | B27 | 0.0159 KA relative to UGCAUGU
28 | B28 | 0.582 KA relative to UGCAUGU
29 | B29 | 0.0206 KA relative to UGCAUGU
30 | B30 | 0.0176 KA relative to UGCAUGU
31 | B31 | 0.0461 KA relative to UGCAUGU
32 | B32 | 0.0214 KA relative to UGCAUGU
33 | B33 | 0.0209 KA relative to UGCAUGU
34 | B34 | 0.0168 KA relative to UGCAUGU
35 | B35 | 0.0466 KA relative to UGCAUGU
36 | B36 | 0.00898 KA relative to UGCAUGU
37 | B37 | 0.0234 KA relative to UGCAUGU
38 | B38 | 0.0122 KA relative to UGCAUGU
39 | B39 | 0.0324 KA relative to UGCAUGU
